Screening data deposited in PubChem by several laboratories.
This is a sample that favours compounds with a hit; in the whole collection about 4.7% have one here.
SARS 3CLpro inh – SARS-CoV 3CLpro protease inhibitors, primary screen, biochemical, quenched FRET; Replicase polyprotein 1ab (Severe acute respiratory syndrome coronavirus), P0C6X7; recombinant SARS-CoV 3CLpro, quenched FRET peptide cleavage; AID 1706, 2009; 0.14% of 290,000 active; inhibition, % at 6 µM; in the data active means inhibition above about 12%
Mtb FBA inh – Mtb FBA enzyme inhibitors, primary screen, biochemical, fluorescence, strain H37Rv | inhibition, % at 1 µM | purified M. tuberculosis FBA, fluorescence read-out | AID 588726, 2011 | 2.3% of 360,000 active; in the data active means inhibition above about 27%
VHR inh abs – VHR1 phosphatase inhibitors, primary screen, biochemical, absorbance, uHTS. Dual specificity protein phosphatase 3 (Homo sapiens), P51452. recombinant VHR phosphatase, pNPP absorbance. inhibition, % at 13.3 µM. 0.52% of 290,000 active; in the data active means inhibition above about 50%
GDH-TPI counter – GDH-TPI coupling enzyme inhibitors, primary screen, artefact control for M. tuberculosis FBA inhibitor project, biochemical, absorbance, full deck; 1.2% of 360,000 active; inhibition, % at 4.8 µM; GDH-TPI coupled enzyme counterscreen, NADH absorbance
RecA intein inh – Mtb RecA intein splicing inhibitors, primary screen, biochemical, fluorescence, HTS. Protein RecA (Mycobacterium tuberculosis (strain ATCC 25618 / H37Rv)), P9WHJ3. cell-free RecA intein splicing. inhibition, % (no concentration beside the values). 0.75% of 290,000 active. AID 2221, 2009; in the data active means inhibition above about 30%
CCHFV vOTU inh – CCHFV vOTU protease inhibitors, primary screen, biochemical, Pep-AMC substrate, fluorescence; 0.55% of 370,000 active; inhibition, % at 11.5 µM; Crimean-Congo hemorrhagic fever virus L polyprotein viral ovarian tumor (vOTU) protease …
GFP chromophore – counter-screen: blocks GFP chromophore formation, dose response, counter-screen, biochemical, fluorescence, homogeneous | shares compounds with RecA intein inh | EC50, µM | 83% of 2,100 active | cell-free GFP chromophore formation; call rule not given here
A number is an active result; - = inactive; . = no result shown. Unless noted, no stated cut-off is given here; in the data, active means inhibition above about 30%; inactive means the rest.

SMILES	SARS 3CLpro inh	Mtb FBA inh	VHR inh abs	GDH-TPI counter	RecA intein inh	CCHFV vOTU inh	GFP chromophore
Cc1nnc(NC(=O)c2nc(S(=O)(=O)Cc3ccccc3)ncc2Cl)s1	-	-	-	-	56	-	16
Cc1[nH]nc2c1C(c1ccc(Cl)cc1)C(C#N)=C(N)O2 (stereo unspecified)	-	-	-	-	75	-	29
CS(=O)(=O)c1ccc2nc(NC(=O)c3ccc(Cl)cc3)sc2c1	-	-	-	-	.	-	.
CCOC(=O)Cc1[nH]nc2c1C(c1cc(OC)ccc1OC)C(C#N)=C(N)O2 (stereo unspecified)	-	-	-	-	63	-	4.6
COc1ccc(/C(=N/OC(C)=O)c2nccc3cc(OC)c(OC)cc23)cc1OC	-	-	-	-	31	-	-
COc1cccc(C(=O)O/N=C(\N)c2ccc([N+](=O)[O-])cc2)c1OC	-	-	-	-	52	-	-
Cc1nc2ccccc2c(=O)n1/N=C/c1ccc(O)cc1	-	-	-	-	-	-	.
COCCNC(=O)C1CCCN(C(=O)c2csc3ccccc23)CC1 (stereo unspecified)	.	-	.	-	.	-	.
Cc1[nH][nH]c(=O)c1C(c1cc(Br)ccc1O)c1c(C)[nH][nH]c1=O	-	-	-	-	97	-	0.53
C=CCc1c(C)nc(C)nc1N/N=C/c1ccccc1	-	-	-	-	-	-	.
O=C(CCl)Oc1ccc2occ(C(=O)c3cccs3)c2c1	-	-	-	-	32	-	25
COc1ccc(CCNC(=O)c2c(O)c3ccccc3[nH]c2=O)cc1OC	-	-	.	-	-	-	.
O=C(Nc1nccs1)c1ccccc1Br	-	-	-	-	-	-	.
Cc1ccc(-n2nc(C)c3c2OC(N)=C(C#N)C3c2ccco2)cc1 (stereo unspecified)	-	-	-	-	69	-	11
O=C(CC(C(=O)O)c1cccc(Cl)c1Cl)c1ccccc1 (stereo unspecified)	-	-	-	-	-	-	.
Nc1ncnc2c1ncn2[C@@H]1O[C@H](C(=O)N[C@@H](CCc2ccccc2)C(=O)N2CCN(C(=O)N3CCOCC3)CC2)[C@@H](O)[C@H]1O	.	.	.	.	.	-	.
Cc1cccc(C)c1NC(=O)c1nc(S(=O)(=O)Cc2ccccc2)ncc1Cl	-	-	-	-	36	-	17
COc1ccc(OC)c(C2C(C#N)=C(N)Oc3c2c(C)nn3-c2ccc(C)cc2)c1 (stereo unspecified)	-	-	-	-	44	-	29
Cc1cc(-c2ccccc2)nc2cc(C(=O)N(Cc3ccccc3)Cc3ccccc3)nn12	-	-	-	-	32	-	-
CC1=NN(c2ccc(C)cc2C)C(=O)C1C(c1cccc(O)c1)C1C(=O)N(c2ccc(C)cc2C)N=C1C (stereo unspecified)	-	-	-	-	97	-	1.4
CCCC(C)NC(=O)c1cc(S(=O)(=O)N2CCCCCC2)ccc1OC (stereo unspecified)	.	-	.	-	.	-	.
Cc1ccc2nc(-c3ccccc3)cc(C(=O)NCC(c3ccco3)N(C)C)c2c1 (stereo unspecified)	.	-	.	-	-	-	.
CCOc1cc(/C=C2\C(=O)N(c3ccc(C(N)=O)cc3)N=C2C)ccc1OC(=O)c1cccs1	-	-	-	-	94	.	3.3
CCCc1nnc(NC(=O)c2nc(S(=O)(=O)Cc3cccc(C)c3)ncc2Cl)s1	-	-	-	-	85	-	-
Cc1ccc2nc(-c3cccc(SC4CCCCC4)c3)c(NC3CCCCC3)n2c1	.	-	.	-	.	-	.
COc1ccc(-n2c(SCC(=O)NC3CCCCCC3)nnc2-c2ccncc2)cc1	.	.	.	.	.	-	.
O=C(Nc1ccccc1C(=O)N/N=C/c1ccncc1)c1ccccc1	-	-	-	-	-	-	.
